Measurements taken from ChEMBL document CHEMBL3988442, “University of Dundee, Small-Polar-MMV Screening Library” (2021).
For some assays here: Measured potencies and affinities stand elsewhere.

Columns and labels:
Parameters in all cases: scale not given: direction of the effect not stated beside the values
[1] = biological target: Protein translocase subunit SecA (Escherichia coli (strain K12)) (UniProt P10408); experiment: Assay to Identify E. coli SecA ATPase Inhibitors; type: functional; conditions: 30 µM
[2] = biological target: T1, Ubiquitin-activating enzyme e1, putative (Leishmania donovani (strain BPK282A1)) (UniProt E9BSI1); experiment: Leishmania donovani Ubiquitin Activating Enzyme (LdE1); type: functional; conditions: 30 µM
T1 sequence (whole entry): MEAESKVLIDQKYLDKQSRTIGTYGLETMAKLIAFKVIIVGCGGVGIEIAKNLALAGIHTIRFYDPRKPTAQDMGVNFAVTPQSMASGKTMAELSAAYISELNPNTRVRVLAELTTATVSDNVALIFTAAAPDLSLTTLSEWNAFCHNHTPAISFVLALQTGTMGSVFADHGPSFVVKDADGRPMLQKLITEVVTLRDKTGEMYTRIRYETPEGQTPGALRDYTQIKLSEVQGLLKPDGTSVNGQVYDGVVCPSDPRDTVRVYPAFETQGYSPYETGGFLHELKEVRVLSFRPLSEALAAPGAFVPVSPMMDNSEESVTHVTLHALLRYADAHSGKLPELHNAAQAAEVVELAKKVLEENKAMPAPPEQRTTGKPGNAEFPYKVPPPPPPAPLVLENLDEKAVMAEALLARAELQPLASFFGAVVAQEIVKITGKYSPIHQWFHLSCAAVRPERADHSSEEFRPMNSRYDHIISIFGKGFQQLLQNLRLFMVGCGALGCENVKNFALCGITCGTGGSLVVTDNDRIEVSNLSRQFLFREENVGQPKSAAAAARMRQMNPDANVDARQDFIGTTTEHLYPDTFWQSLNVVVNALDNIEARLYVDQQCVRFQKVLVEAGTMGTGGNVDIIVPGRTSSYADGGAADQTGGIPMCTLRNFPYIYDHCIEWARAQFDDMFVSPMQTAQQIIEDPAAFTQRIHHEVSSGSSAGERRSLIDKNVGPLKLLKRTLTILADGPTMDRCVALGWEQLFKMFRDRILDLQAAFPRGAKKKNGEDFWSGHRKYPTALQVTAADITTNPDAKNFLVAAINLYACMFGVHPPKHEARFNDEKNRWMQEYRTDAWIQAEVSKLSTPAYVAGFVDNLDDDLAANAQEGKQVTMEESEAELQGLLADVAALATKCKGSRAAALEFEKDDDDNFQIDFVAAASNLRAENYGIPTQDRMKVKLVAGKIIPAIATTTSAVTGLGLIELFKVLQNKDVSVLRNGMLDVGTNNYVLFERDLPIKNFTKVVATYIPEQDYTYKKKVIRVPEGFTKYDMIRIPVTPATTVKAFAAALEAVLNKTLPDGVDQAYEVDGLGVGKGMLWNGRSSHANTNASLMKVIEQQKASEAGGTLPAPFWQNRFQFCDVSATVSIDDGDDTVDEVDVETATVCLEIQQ

[3] = biological target: AMP-activated protein kinase, AMPK (Homo sapiens) (UniProt P54646+O43741+P54619+Q9UGJ0+Q9Y478+Q13131+Q9UGI9); experiment: AMP-dependent Kinase enzyme assay. An in vitro enzyme assay that detects ADP turnover that is directly proportional to AMPK activity. This uses naive AMPK that is activated during the assay with MK-8722; type: functional; conditions: 30 µM
[4] = biological target: Sialic acid-binding Ig-like lectin 9 (Homo sapiens) (UniProt Q9Y336); experiment: Hs-Siglec9 ALPHAscreen SOP 20170721; conditions: 10 µM
[5] = system: Trypanosoma cruzi; experiment: Trypanosoma cruzi phosphomannomutase and mannose-1-phosphate guanylyltransferase assay; type: functional; conditions: 10 µM
[6] = biological target: T2, Arginase-2, mitochondrial (Homo sapiens) (UniProt P78540); experiment: in vitro enzyme assay to detect the production of urea directly proportional to the activity of Arginase II; type: functional; conditions: 33.3 µM; further: in the data most compounds retested in dose-response had high values
T2 sequence (whole entry): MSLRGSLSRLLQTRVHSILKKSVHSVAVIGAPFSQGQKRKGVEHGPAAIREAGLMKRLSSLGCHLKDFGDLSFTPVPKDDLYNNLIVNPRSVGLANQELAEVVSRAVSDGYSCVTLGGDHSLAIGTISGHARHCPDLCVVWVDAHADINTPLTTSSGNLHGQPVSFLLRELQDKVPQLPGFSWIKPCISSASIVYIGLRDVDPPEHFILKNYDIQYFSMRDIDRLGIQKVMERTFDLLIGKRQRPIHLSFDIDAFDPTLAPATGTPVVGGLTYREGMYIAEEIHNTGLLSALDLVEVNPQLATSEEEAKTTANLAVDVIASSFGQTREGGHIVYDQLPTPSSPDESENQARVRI

[7] = biological target: T3, Proteasome subunit beta (Trypanosoma cruzi) (UniProt O96673); experiment: Trypanosoma cruzi proteasome chymotrypsin-like activity (TcProtChymo) assay.; further: in the data most compounds retested in dose-response had high values; type: functional; conditions: 9.37 µM
T3 sequence (whole entry): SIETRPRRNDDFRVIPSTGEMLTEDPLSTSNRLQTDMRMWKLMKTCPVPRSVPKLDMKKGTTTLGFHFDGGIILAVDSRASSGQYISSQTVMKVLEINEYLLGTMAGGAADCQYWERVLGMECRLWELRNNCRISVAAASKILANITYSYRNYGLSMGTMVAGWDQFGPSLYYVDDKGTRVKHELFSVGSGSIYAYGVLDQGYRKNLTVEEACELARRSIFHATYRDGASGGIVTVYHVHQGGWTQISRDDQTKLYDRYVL

[8] = species: Homo sapiens; experiment: To identify inhibition of the IFN signalling (Jak-Stat) pathway via expression of an eGFP reporter gene under the control of an IFN-stimulated response element (ISRE) containing MxA promoter.; type: functional; conditions: 30 µM
[9] = biological target: T4, Tyrosyl-tRNA synthetase, putative (Trypanosoma cruzi (strain CL Brener)) (UniProt Q4DSP6); experiment: Trypanosoma cruzi tyrosyl tRNA synthetase (TcYRS) _High Tyrosine SOP; type: functional; conditions: 30 µM; further: in the data most compounds retested in dose-response had high values
T4 sequence (whole entry): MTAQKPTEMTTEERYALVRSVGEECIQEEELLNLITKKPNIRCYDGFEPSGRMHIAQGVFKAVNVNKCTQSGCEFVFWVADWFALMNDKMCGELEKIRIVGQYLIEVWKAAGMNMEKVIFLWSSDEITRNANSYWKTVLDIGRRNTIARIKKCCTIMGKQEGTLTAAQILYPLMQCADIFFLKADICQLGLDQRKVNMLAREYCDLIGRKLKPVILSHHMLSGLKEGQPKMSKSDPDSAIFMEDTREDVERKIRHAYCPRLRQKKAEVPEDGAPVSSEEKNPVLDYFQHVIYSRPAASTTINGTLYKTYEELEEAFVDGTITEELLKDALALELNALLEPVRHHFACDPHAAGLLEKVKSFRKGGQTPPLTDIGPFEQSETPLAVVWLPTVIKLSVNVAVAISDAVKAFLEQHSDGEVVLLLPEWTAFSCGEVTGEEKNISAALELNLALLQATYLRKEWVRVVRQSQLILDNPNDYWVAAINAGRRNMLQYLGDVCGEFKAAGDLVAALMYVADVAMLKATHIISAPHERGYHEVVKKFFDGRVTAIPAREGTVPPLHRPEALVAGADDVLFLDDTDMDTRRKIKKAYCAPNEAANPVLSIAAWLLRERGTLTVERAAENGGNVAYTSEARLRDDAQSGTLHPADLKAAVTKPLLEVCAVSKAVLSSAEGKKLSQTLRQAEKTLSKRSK

[10] = biological target: T4, Tyrosyl-tRNA synthetase, putative (Trypanosoma cruzi (strain CL Brener)); experiment: Trypanosoma cruzi tyrosyl tRNA synthetase (TcYRS) SOP; type: functional; conditions: 30 µM
[11] = biological target: Chromo domain-containing protein 1 (Saccharomyces cerevisiae (strain ATCC 204508 / S288c) (Baker's yeast)) (UniProt P32657); experiment: ScCHD-1 Enzyme Inhibition Assay; type: functional; conditions: 30 µM; further: in the data most compounds retested in dose-response had high values
Chromo domain-containing protein 1 (Saccharomyces cerevisiae (strain ATCC 204508 / S288c) (Baker's yeast)), sequence (P32657 whole entry, the tested form may be a part): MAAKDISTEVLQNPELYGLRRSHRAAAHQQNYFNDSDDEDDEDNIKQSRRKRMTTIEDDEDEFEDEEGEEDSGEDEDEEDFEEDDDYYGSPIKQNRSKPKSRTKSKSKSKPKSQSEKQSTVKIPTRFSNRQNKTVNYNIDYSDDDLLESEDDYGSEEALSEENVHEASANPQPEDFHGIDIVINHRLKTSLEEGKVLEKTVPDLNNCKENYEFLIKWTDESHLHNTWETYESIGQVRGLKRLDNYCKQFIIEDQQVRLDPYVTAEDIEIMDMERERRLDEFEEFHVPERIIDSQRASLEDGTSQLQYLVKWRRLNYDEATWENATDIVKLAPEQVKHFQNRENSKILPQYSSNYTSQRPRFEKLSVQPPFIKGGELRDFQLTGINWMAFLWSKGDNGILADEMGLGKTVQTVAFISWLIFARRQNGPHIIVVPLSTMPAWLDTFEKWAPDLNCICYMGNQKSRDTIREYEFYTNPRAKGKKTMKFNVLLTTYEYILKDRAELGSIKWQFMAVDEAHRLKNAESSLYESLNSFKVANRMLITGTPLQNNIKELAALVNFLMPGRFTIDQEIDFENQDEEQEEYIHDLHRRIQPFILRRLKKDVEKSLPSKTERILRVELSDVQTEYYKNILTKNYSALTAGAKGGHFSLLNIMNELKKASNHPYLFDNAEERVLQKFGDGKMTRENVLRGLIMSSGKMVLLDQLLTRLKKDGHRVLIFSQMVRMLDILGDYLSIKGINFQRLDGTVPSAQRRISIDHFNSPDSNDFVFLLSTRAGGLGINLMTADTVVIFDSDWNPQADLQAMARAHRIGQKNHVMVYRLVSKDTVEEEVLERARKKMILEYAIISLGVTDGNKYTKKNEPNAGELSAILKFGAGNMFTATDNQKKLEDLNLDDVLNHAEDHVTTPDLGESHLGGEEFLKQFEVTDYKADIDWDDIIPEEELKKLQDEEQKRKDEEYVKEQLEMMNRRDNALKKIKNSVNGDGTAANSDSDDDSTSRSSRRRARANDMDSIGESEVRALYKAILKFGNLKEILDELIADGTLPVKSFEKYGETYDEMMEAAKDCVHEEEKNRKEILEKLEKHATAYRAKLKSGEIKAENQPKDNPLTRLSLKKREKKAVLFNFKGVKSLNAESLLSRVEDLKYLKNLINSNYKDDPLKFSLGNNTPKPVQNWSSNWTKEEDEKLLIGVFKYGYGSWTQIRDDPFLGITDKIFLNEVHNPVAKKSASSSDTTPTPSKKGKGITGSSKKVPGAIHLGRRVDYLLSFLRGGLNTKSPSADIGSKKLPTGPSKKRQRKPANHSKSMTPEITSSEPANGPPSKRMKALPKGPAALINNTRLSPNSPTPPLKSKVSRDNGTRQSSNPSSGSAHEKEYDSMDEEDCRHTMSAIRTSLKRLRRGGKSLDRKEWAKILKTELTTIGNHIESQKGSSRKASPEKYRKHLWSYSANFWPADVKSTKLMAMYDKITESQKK

Sialic acid-binding Ig-like lectin 9 (Homo sapiens), sequence (Q9Y336 whole entry): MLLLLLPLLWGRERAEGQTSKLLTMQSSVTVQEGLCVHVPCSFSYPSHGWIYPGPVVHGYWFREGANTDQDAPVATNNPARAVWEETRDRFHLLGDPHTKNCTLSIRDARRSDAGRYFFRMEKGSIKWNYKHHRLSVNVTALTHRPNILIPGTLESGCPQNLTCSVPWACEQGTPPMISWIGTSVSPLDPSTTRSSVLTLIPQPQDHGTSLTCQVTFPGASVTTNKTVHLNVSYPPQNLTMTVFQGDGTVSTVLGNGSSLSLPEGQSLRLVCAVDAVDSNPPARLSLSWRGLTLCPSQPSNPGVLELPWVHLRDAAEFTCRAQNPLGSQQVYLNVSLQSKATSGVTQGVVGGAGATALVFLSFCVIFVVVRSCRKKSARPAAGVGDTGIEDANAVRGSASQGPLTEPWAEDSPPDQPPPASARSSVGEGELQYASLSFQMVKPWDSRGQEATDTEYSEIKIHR
Protein translocase subunit SecA (Escherichia coli (strain K12)), sequence (P10408 whole entry): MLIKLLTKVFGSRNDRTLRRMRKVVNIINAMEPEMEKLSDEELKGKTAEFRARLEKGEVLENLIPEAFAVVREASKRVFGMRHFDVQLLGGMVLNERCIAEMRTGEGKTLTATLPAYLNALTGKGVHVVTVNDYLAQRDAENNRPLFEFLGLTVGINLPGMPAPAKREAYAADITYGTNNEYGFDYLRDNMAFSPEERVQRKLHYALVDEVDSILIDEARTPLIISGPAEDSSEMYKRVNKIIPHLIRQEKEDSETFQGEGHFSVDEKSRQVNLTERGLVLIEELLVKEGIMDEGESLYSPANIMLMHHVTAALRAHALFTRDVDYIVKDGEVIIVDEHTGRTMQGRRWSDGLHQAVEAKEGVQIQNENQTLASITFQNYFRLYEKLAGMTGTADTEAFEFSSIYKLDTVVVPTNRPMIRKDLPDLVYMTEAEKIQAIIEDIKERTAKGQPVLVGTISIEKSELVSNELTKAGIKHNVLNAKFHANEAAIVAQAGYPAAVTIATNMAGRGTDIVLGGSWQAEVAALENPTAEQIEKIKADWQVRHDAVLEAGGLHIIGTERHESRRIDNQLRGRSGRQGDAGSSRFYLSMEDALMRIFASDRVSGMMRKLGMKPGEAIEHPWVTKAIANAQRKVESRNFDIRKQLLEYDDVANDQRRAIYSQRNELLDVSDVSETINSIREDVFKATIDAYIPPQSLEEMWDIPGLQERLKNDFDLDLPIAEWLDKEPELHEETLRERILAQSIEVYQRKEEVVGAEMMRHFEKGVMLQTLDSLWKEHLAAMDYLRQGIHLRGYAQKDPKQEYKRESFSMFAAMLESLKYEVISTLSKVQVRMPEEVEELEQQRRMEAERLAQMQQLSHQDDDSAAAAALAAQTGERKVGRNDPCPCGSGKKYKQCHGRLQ

Row | Compound | Percent Effect [1] | Percent Effect [2] | Percent Effect [3] | Percent Effect [4] | Percent Effect [5] | Percent Effect [6] | Percent Effect [7] | Percent Effect [8] | Percent Effect [9] | Percent Effect [10] | Percent Effect [11]
1 | CCC(O)CN1CCN(C(=O)c2ccnc(N(C)C)c2)CC1 (stereo unspecified) | -1.16% | 5.41% | -5.16% | 13% | 6.37% | 14.3% | 4.83% | -0.0962% | 1.59% | 12.2% | -4.75%
2 | c1ccc(-c2nc(CN3CCCC3Cn3cncn3)cs2)cc1 (stereo unspecified) | -2.21% | -17.7% | -1.4% | 4.03% | 3.68% | -2.28% | 1.39% | -16.9% | 4.43% | 3.8% | 25.8%
3 | COCC(=O)N1Cc2cn(C)nc2C(COc2cccnc2)C1 (stereo unspecified) | 1.2% | 15.6% | 0.672% | -9.95% | -0.493% | 7.1% | 10.4% | 35.1% | 1.06% | 6.41% | -9.03%
4 | Cc1cc(F)ccc1CN1CCC(O)(CN2CCCCC2)C1 (stereo unspecified) | -6.21% | 5.33% | -7.83% | 3.56% | -1.46% | -1.04% | 19.2% | -1.85% | 4.92% | 8.64% | -4.93%
5 | O=C(c1ccco1)N1CCCC1C1CCN(Cc2ccccc2)CC1 (stereo unspecified) | -3.11% | 7.89% | 6.52% | -0.267% | -2.24% | 4.73% | 17.9% | 8.16% | 6.38% | 10.4% | -2.37%
6 | CN1CCN(Cc2cnc3n2CCN(Cc2cccs2)C3)CC1 | -1.16% | 21.6% | -2.7% | -1.5% | 3.62% | 2.87% | 19.7% | -1.05% | 4.32% | 20.5% | -0.68%
7 | Cc1cccc(Cn2c3c(ccc2=O)CCN(Cc2ccoc2)CC3)n1 | -0.765% | 8.22% | -3.21% | 11.9% | 7.54% | -14% | 10.5% | 6.67% | 4.17% | 6.17% | -3.8%
8 | CC(C)(C)CC(=O)N1CC[C@@H]2[C@H](CC1)N(S(C)(=O)=O)CCS2(=O)=O | -2.22% | 16.2% | -9.04% | 3.69% | 5.27% | 15% | 9.89% | 8.9% | 8.91% | 20.7% | -8.05%
9 | COCC(=O)N1CCCC1c1ccnc(Nc2cnccn2)n1 (stereo unspecified) | -3.17% | 12.2% | 9.2% | 8.04% | -0.395% | 0.232% | 10.3% | -10.9% | 12.9% | 22.1% | -7.89%
10 | CCOCC(O)CN1CCN(C(=O)c2cnc3n[nH]c(C)c3c2)CC1 (stereo unspecified) | -4.29% | 10.5% | 1.79% | 1.55% | 5.7% | 1.44% | 8.54% | 10.1% | 7.39% | 16.1% | -0.703%
11 | Cc1cc(C)c(CNC(=O)C2CCCN(c3cnccn3)C2)c(=O)[nH]1 (stereo unspecified) | -3.46% | 10.5% | -6.83% | 10.1% | -4.13% | -1.53% | 11.5% | -8.19% | -0.49% | -12.2% | -5.39%
12 | CCN(Cc1ccco1)C(=O)Nc1cc(C(F)(F)F)c[nH]c1=O | -7.27% | 10.5% | 0.625% | -6.37% | -2.71% | 0.719% | 2.79% | -6.49% | 4.43% | 13.6% | -9.51%
13 | CNC(=O)c1cccc(NC(=O)Cn2nc(-c3cccs3)oc2=O)c1 | -8.44% | 13.5% | 133% | 18.8% | 9.38% | -0.924% | 4.13% | -0.599% | 6.93% | 13.4% | -2.88%
14 | CCc1nc(C(=O)NCc2ccc(N3CCNC(=O)C3)c(F)c2)c[nH]1 | 2.33% | 18.9% | -4.78% | 31.7% | 4.63% | -3.81% | 20% | 13.4% | 5.82% | 12.2% | -2.24%
15 | O=C(c1cnccn1)N1CCN(Cc2ccncc2)c2ncccc2C1 | -1.27% | 0% | 2.52% | 4.53% | -1.54% | -20.2% | 2.73% | -10.5% | 2.08% | 2.5% | -3.2%
16 | CC(C(N)=O)N(C)CCCc1cc(-c2ccccc2)no1 (stereo unspecified) | -2.48% | 13.5% | 3.69% | 0.652% | -9.75% | -0.185% | 7.54% | 10.5% | 5.94% | 13.4% | -3.63%
